Measurements published in PubChem BioAssay AID2688 (National Center for Advancing Translational Sciences (NCATS), 2010).
The list shows a part of the results. Results filed as inconclusive are left out. The source made the active and inactive calls.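 How the source made its calls: active means compounds whose IC50 for blocking JMJD2E demethylation is below 100 µM; inconclusive means dose dependent effect but IC50 above 100 µM; inactive means the rest.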

The molecules below were run against Lysine-specific demethylase 4E (Homo sapiens) (UniProt B2RXH2) (assay: MALDI-TOF-MS Assay for Inhibitors of Human Jumonji Domain Containing 2E (JMJD2E)). Details: recombinant JMJD2E demethylation.
Chain of Lysine-specific demethylase 4E (Homo sapiens) (B2RXH2 1-337 limits assumed): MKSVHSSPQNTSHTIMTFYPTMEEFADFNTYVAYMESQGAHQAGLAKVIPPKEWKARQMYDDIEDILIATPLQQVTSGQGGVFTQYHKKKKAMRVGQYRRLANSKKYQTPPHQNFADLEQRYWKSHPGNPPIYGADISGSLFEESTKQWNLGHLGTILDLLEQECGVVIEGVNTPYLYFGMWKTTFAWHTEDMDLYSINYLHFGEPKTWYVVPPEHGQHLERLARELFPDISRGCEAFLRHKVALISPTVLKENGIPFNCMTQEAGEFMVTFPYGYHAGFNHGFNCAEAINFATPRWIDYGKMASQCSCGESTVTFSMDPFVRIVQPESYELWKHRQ
From the text: The fine interplay among methylation states of several lysine residues on the tails of histone proteins is a major determinant of the transcriptional state of the associated DNA coding regions and is commonly referred to as the histone code. Histone lysine demethylases catalyze the removal of methyl groups from methylated lysine sidechains on histones H3 and H4, thus antagonizing the reactions catalyzed by histone lysine methyltransferases. […] In search for novel inhibitors of JMJD2E demethylase, a member of the largest set of histone demethylases belonging to the Fe(II) and 2-oxoglutarate oxygenase (2OG) superfamily, we performed a quantitative high-throughput screen (Inglese 2006). See AID 2147 for details on the primary screen. […]
For the MS assays, JMJD2E (2 uM), FAS (10 uM) and SA (100 uM) in HEPES buffer, 50 mM, pH 7.5, were incubated with inhibitor (stock solutions in DMSO, final in-assay concentration varied, but final DMSO concentration was 5% of assay mix) for 15 min at room temperature. […] The relative intensities of different methylation states observed in the mass spectra were then used to calculate percentage demethylation, and IC50s were calculated from the variation in percentage demethylation at different inhibitor concentrations.

Row | Structure (SMILES) | Potency
1 | Oc1ccc(/C=C/c2c(F)cccc2F)c2cccnc12 | 89.6 µM (active)
2 | Nc1ccc(Nc2cc(O)c3ncccc3c2)cc1 | 20.2 µM (active)
